# About 83,000 compounds went through this panel and 20% of them were active in at least one assay; those are over-represented in the sample as a whole.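 Values shown are percent growth following 48 h exposure of cells in 96-well plates to a single concentration of compound; below 10 was considered active.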 A number with no mark means an inactive call. Activity calls are given as the source filed them.
# Tests used:
# Test in all cases: NCI-60 one-dose screen, 48 h (100 = growth as untreated, 0 = no growth, -100 = all killed)
# Conditions in all cases: 10 µM unless noted
# DU-145 prostate = test system: DU-145 prostate
# K-562 leukemia = test system: K-562 leukemia
# MALME-3M melanoma = test system: MALME-3M melanoma
# MDA-MB-231 breast = test system: MDA-MB-231 breast
# RXF 393 renal = test system: RXF 393 renal
# SF-268 CNS = test system: SF-268 CNS
# SF-295 CNS = test system: SF-295 CNS
# SF-539 CNS = test system: SF-539 CNS
# UACC-257 melanoma = test system: UACC-257 melanoma
SMILES,growth (DU-145 prostate),growth (K-562 leukemia),growth (MALME-3M melanoma),growth (MDA-MB-231 breast),growth (RXF 393 renal),growth (SF-268 CNS),growth (SF-295 CNS),growth (SF-539 CNS),growth (UACC-257 melanoma)
O=C(Nc1ccncc1)C(=O)c1cn(S(=O)(=O)c2ccc(Oc3ccccc3)cc2)c2ccccc12,96.8%,81.5%,84.9%,68.9%,110%,109%,60%,96.5%,103%
COc1cc2c(cc1OCCCCCn1c3ccccc3c3ccccc31)N=C[C@@H]1CCCN1C2=O,-53.3% (active),-21.1% (active),-64.7% (active),-87.1% (active),-80.7% (active),-59.9% (active),11.7%,-85.8% (active),-55.4% (active)
Cc1c(C(=O)/C=C/c2csc3ccccc23)[n+](=O)c2ccccc2n1[O-],-3.03% (active),21.7%,125%,64.2%,13.1%,44%,84.6%,89.2%,81.5%
O=c1[nH]c(Nc2ccc(S(=O)(=O)O)cc2)nc2nc(Nc3ccc(NC(=S)Nc4ccccc4)cc3)nc(-c3ccc(O)cc3O)c12,133%,101%,98.8%,90.5%,115%,104%,121%,189%,139%
N/C(=N\S(=O)(=O)c1ccccc1)Nc1nc2ccccc2s1,111%,84.9%,105%,92.3%,99.4%,92.2%,92.7%,91.2%,92.6%
O=c1[nH]c(NCc2ccccc2)nc2nc(Nc3ccc(NC(=S)Nc4ccccc4)cc3)nc(-c3ccc(O)cc3O)c12,116%,63.3%,103%,90.2%,81.4%,96%,147%,108%,39.7%
COc1ccc(-n2c(=S)sc3c(Cl)nc(C)nc32)c(OC)c1,6.39% (active),2.62% (active),80.2%,-14.9% (active),42.6%,4.67% (active),85.1%,20%,77.9%
COc1cc(/C=C/C(=O)c2c(C)nc3ccccc3c2C)ccc1OCCCCOc1cc2c(cc1OC)C(=O)N1CCC[C@H]1C=N2,-100% (active),-55.5% (active),-81.3% (active),-65.9% (active),-92.6% (active),-35.6% (active),-48.9% (active),-90.6% (active),-88% (active)
COc1ccc(C(=O)N2NC(=O)/C(=C/c3ccc(F)cc3)N=C2c2ccccc2)cc1,113%,94.4%,91.4%,88.1%,94.5%,105%,80.4%,97%,99.3%
O=C(Nc1ccc(Cl)c(Cl)c1)NS(=O)(=O)c1cnccc1Oc1ccc(F)cc1,78.5%,19.6%,41.2%,93.9%,38%,80.7%,13.7%,90.1%,-7.26% (active)
CCCCCCCC[C@@H](O)CC(=O)N[C@@H](CC(N)=O)C(=O)N[C@@H](CCC(N)=O)C(=O)N[C@@H](CC(=O)c1cc(C)cc(O)c1C(=O)c1c(O)cccc1O)CC(C)C,54%,23.8%,51.3%,12.1%,-49.5% (active),9.65% (active),21%,-5.78% (active),14.9%
O=c1cc/c(=N\Nc2ccccc2)c(=O)/c1=N/Nc1ccccc1,106%,105%,119%,100%,121%,90.5%,122%,94.6%,137%
CCN1CCN(c2nc(NNC(=O)c3ccccc3)nc(N3CCN(C(c4ccccc4)c4ccccc4)CC3)n2)CC1,71.9%,9.4% (active),4.38% (active),71.7%,59.7%,76.9%,79.3%,73.1%,13.9%
COc1ccc(C2NN=C3c4ccccc4CCC32)cc1 (stereo unspecified),98.8%,10.2%,25.4%,58.5%,47%,69.3%,40.2%,58%,60.1%
COc1ccc2c(c1)[nH]c(=O)c1c3cc(C)c(C)cc3cn21,-68% (active),35.9%,15.6%,-35.7% (active),-48.6% (active),-3.98% (active),-51.7% (active),8.86% (active),66.8%
Cc1ccc(-c2nc(C#N)c(S(=O)(=O)n3nc(-c4ccccc4)cc3N)o2)cc1,105%,13.3%,-34.9% (active),89%,85%,101%,104%,97%,92.1%
COc1ccc(/C=C\c2cc(OC)c(OC)c(OC)c2)cc1OC(=O)c1cccc(Cn2cc(CCOC(=O)c3cccc(Cn4nnc5c4C(=O)c4ccccc4C5=O)c3)nn2)c1,7.26% (active),8.24% (active),41.5%,21.6%,15.9%,27.7%,11%,-22.5% (active),67.3%
COc1ccncc1S(=O)(=O)NC(=O)Nc1ccc(Cl)c(Cl)c1,109%,77.5%,90.1%,100%,79.3%,91%,85.4%,107%,-32.8% (active)
COc1cc(/C=C/C(=O)N2CCN(C(=O)/C=C/c3cc(OC)c(OC)c(OC)c3)CC2)cc(OC)c1OC,109%,98.7%,127%,82.7%,121%,118%,122%,103%,94.3%
CCCN=C1NC(=O)/C(=C/c2nc(-c3ccc(OC)cc3)n3ccccc23)S1,38.9%,91.6%,95.3%,55.9%,54.6%,76.2%,124%,95.4%,110%
C/C(=N/NC(=S)Nc1ccccc1)c1nc2ccc(Cl)cc2[nH]1,-99.1% (active),-9.4% (active),-74% (active),-21.4% (active),-91.5% (active),-89.6% (active),-58.6% (active),-72.1% (active),-94.9% (active)
c1ccc(-c2nnc(-c3ccccn3)s2)nc1,110%,93.9%,86.3%,95.1%,109%,95.4%,100%,99.8%,96%
c1ccc(-c2cn(-c3ccccc3)c(-c3ccccc3)n2)cc1,71.4%,-51.5% (active),95%,94.3%,79.9%,85.5%,127%,73.5%,-45.3% (active)
Cc1ccc(S(=O)(=O)n2cc(C(=O)C(=O)N3CCOCC3)c3ccccc32)cc1,109%,86.9%,91%,80.2%,110%,97%,94.1%,91.2%,98.4%
CC(C)CSc1nc(NN)c(C#N)c(-c2ccccc2)n1,103%,94.5%,118%,107%,90.1%,84.6%,88.1%,94.5%,110%
C=C[C@@H]1C[C@@H]2Cc3cc(F)ccc3N1O2,112%,95.7%,170%,112%,115%,106%,112%,107%,93.8%
N[C@H]1CN(C(=O)c2cc3cc(Br)c(F)c(F)c3[nH]2)C[C@@H]1O,112%,104%,101%,92%,103%,88.5%,104%,96%,-76.6% (active)
COc1cc(C2NN=C3c4ccccc4CCC32)cc(OC)c1OC (stereo unspecified),92.5%,42.8%,48.6%,48.4%,87.2%,84%,102%,85.4%,-36.4% (active)
CCN(CC)c1ccc(/C=C2\Oc3ccc(O)c(I)c3C2=O)cc1,87%,12.5%,63.4%,65.8%,63%,71.4%,68.9%,58.3%,80.6%
